Reference: PubChem BioAssay AID1224817 (Yan Lab, Georgia Cancer Center, Augusta University, 2016)
Values joined by “and” are separate entries in the source; they are usually repeats but may differ in a detail not shown here. Equal entries are not always repeated. Among all 2,000 compounds or so, about 25 (1%) were called active. The sample holds actives, similar compounds and a random draw of the others, so the mix is not that of the screen. Values without a mark were called inactive.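 The calls were made as follows: active = log2 luciferase ratio at or below -0.5849, meaning signal at two thirds of solvent-only control or lower; inactive = the rest.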

Experiment: eIF4E expression suppression, luciferase knock-in reporter – cell-based, HT1080, primary screen (AID 1224817);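 also: luciferase reports endogenous eIF4E expression since it is co-expressed from the native EIF4E locus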
Conditions: HT1080 EIF4E-luc2 knock-in reporter, 16 h, at 2.5 µM, stronger effect = lower value

SMILES	log2 luciferase activity ratio
O=C(O)CCn1cnc2c(=S)nc[nH]c21	-0.179
CCCCSCc1nc2nc(Cl)c(Cl)nc2[nH]1	-0.0768
NCCSCCC(=O)O	-0.0504
CC(C)(C)CC(C)(C)c1cc(O)c(O)c(CN2CCCCC2)c1	-0.183
N=C(CC(=O)Nc1ccccn1)c1ccccc1	0.825
O=C(O)Cc1c[nH]c2ccc(F)cc12	-0.736 (active)
COc1ccc2nc3cc(Cl)ccc3c(Nc3ccc(O)c(CN4CCN(C)CC4)c3)c2c1	0.0343
O=C1c2ccccc2C(=O)N1CCCSc1ccccc1	0.412
COc1cc2oc3cc(=O)cc4oc(-c5ccccc5)cc(c2c2c1CCC(c1ccccc1)O2)c43 (centres undefined)	0.143
O=C(O)c1nnsc1-c1csnn1	-0.0043
NC(N)=NC(N)=Nc1c(F)c(F)c(F)c(F)c1F	0.115
O=C1c2cccc(O)c2C(=O)c2c(OC3OC(CO)C(O)C(O)C3O)cccc21 (centres undefined)	-0.141
O=C(O)/C(=C\c1ccc(O)cc1)c1cccc2ccccc12	-0.199
CC(C)(C)c1ccc(CN2CCN(C(c3ccccc3)c3ccc(Cl)cc3)CC2)cc1 (centres undefined)	-0.0054
CC1(CC(=O)O)OC2CCCCCC2O1 (centres undefined) (tested in a mixture with another compound)	0.0163
CC(=O)CC(=O)Nc1ccc2ccccc2c1	0.376
Ic1ccc2c(c1)N(c1ccccc1)c1cc(N=c3ccc4nc5ccc(I)cc5n(-c5ccccc5)c-4c3)ccc1N2	0.338
Cn1c([N+](=O)[O-])cnc1CN1CCN(CCO)CC1	0.268
Cc1ccn2c(CCc3nnc4cc(C)ccn34)nnc2c1	-0.0744
O=C1Nc2ccccc2/C1=N\[O-].O=C1Nc2ccccc2/C1=N\[O-].[Cu+2]	0.0071
NC1(C(=O)NC2(C(=O)O)CCCC2)CCCC1	0.0359
C[C@@H]1C(=O)C[C@H]2C(C)(C)CCC[C@]2(C)[C@@]1(O)CCc1ccoc1	-0.608 (active)
C/C(=N\NC1=NCCN1)c1cn(C2=NCCN2)nc1C	0.0578
COC(=O)[C@@]12OC[C@]34[C@H]([C@@H](O)[C@@H]1O)[C@@]1(C)C=C(OC5OC(CO)C(O)C(O)C5O)C(=O)[C@@H](C)[C@@H]1C[C@H]3OC(=O)[C@H](OC(=O)/C=C(\C)C(C)C)[C@@H]24 (some centres undefined)	0.215

SMILES	log2 luciferase activity ratio
O=C(O)C/C=C/CC(=O)O	-0.0603
CN(C)CC(O)c1ccc(Cl)c2ccccc12 (centres undefined)	-0.0364
CN1CCN(CC(=O)N2c3ccccc3Sc3cc4ccccc4cc32)CC1	0.0693
Cc1ncc(CSC(=N)N)n1Cc1ccccc1	0.207
CC(C)C(Nc1ncnc2nc[nH]c12)C(=O)O (centres undefined)	0.37
CNC(c1ccncc1)C(NC)c1ccncc1 (centres undefined)	0.0459
CC(=O)Nc1ccc(-c2cc(C(=O)O)c3cc4ccccc4cc3n2)cc1	0.356
Nc1ccc2[nH]cc(CCC(=O)O)c2c1	-0.0435
C/C(=N\NC(=O)c1ccncc1)c1ccccc1Cl	0.497
COc1ccc(CCN(C)CCCC(C#N)(c2ccc(OC)c(OC)c2)C(C)C)cc1OC (centres undefined)	-0.662 (active)
Cc1c(-c2nc(N)nc(C3CC3)c2C)nc(N)nc1C1CC1	-0.199
Cc1cc(N2CCOCC2)nc2ccc(Cc3ccc4nc(N5CCOCC5)cc(C)c4c3)cc12	0.197
CC1/C=C/C=C/CC/C=C/C=C/C=C/C=C/C(OC2OC(C)C(O)C(N)C2O)CC2OC(CC(O)C(O)CCC(O)CC(O)CC(O)CC(=O)OC(C)C(C)C1O)CC(O)C2C(=O)O (centres undefined)	-0.0951 and -0.0559
COC1/C=C\C=C(/C)C(=O)NC2=CC(=O)C(N)=C(CC(C)CC(OC)C(O)C(C)C=C(C)C1OC(N)=O)C2=O (centres undefined)	-1.05 (active)
NC(N)=NC(N)=Nc1ccc(S(N)(=O)=O)cc1	-0.0076
Cc1cc2ccccc2c[n+]1CC(O)C[n+]1cc2ccccc2cc1C	-0.0398
CC(CSC(=N)N)C(N)=O (centres undefined)	0.0537
Cc1ccccc1C(=N)c1ccccc1Cc1cccc2ccccc12	0.0556
Cc1cc(=O)oc2c(OS(C)(=O)=O)c(OS(C)(=O)=O)ccc12	0.0541
Cc1c2ccccc2c(CSC(=N)N)c2ccccc12	-2.19 (active)
C[N+]1(CCC(=O)c2ccccc2)CCC2CCC(C2)C1 (centres undefined)	0.0296
CC(C)(C)c1cc(Br)c(O)c(CN(Cc2cc(C(C)(C)C)cc(Br)c2O)C2CCCCC2)c1	0.147
CC(C)CCC[C@@H](C)[C@H]1CC[C@H]2[C@@H]3CC[C@H]4C[C@H](N)CC[C@]4(C)[C@H]3CC[C@]12C	0.0721
CN(C)CCCNc1cc(O)c2c(c1O)C(=O)c1ccccc1C2=O	1.39

SMILES	log2 luciferase activity ratio
O=C(CSc1nc2ccccc2s1)c1sc2sc3ccccc3[n+]2c1[O-]	0.244
O=C(O)/C=C/C(=O)Nc1cccc2c1-c1ccccc1C2=O	-0.335
CC(C)Cn1cnc2c(Sc3c([N+](=O)[O-])ncn3C)nc(N)nc21	-0.473
CC(=O)NC1CONC1=O (centres undefined)	-0.303
Cc1cc(N2CCCCC2)nc2ccc(Cc3ccc4nc(N5CCCCC5)cc(C)c4c3)cc12	0.559
COc1ccc2c(c1)O[C@H]1c3ccc(O)cc3OC[C@@H]21	0.161
COc1ccc(C[N+](C)(C)N)cc1OC	-0.225
C=C1C(=O)O[C@H]2[C@H]1[C@H](OC(=O)/C(C)=C\C)CC(=C)[C@@H]1[C@H](O)[C@H]3O[C@@]3(C)[C@@]12O	0.0107
N=c1ncn(C/C=C/c2ccccc2)c2nc[nH]c12	0.287
COc1ccc(CNC(C)C(=O)O)cc1 (centres undefined)	-0.198
CC1CC(C)CN(S(=O)(=O)c2cc(Cl)c(Oc3ccc([N+](=O)[O-])cc3Cl)c(Cl)c2)C1 (centres undefined)	0.55
O=[N+]([O-])c1ccc(C2=Nn3c(nnc3-c3ccc(Cl)cc3)SC2)o1	0.0802
NC(Cc1c[nH]c2ccc([N+](=O)[O-])cc12)C(=O)O (centres undefined)	0.208
NNC(=O)Cc1cccnc1	0.269
CC(C)(CC(=O)Nc1ccccc1)C(=O)O	-0.26
C=C1C(=O)OC2C1C(OC(=O)/C(C)=C/COC(C)=O)CC1(CO1)C1C(O)C=C(C)C21 (centres undefined)	-0.477
O=C1N[C@@H]([C@H]2CC[C@H](Cl)CN2)C(=O)N[C@H]1[C@H]1CC[C@H](Cl)CN1	-0.835 (active)
OC(Cc1ccccc1)(Cc1ccccc1)c1ccccc1	-0.0177
NCC(=O)Nc1ccccc1	-0.679 (active)
O=S1(=O)C(c2ccccc2)C(N2CCCCC2)C1C1CC2c3ccccc3C1c1ccccc12 (centres undefined)	0.456
O=C(O)C1C(C(=O)O)C2C(=O)C=CC1N2Cc1ccccc1 (centres undefined)	0.0328
CN(C)Cc1cc(C(=O)O)cc(CN(C)C)c1O	-0.293
CN(C)Cc1c[nH]c2nc[nH]c(=O)c12	0.205
Cc1cc(N)c2cc(OCCOc3ccc4nc(C)cc(N)c4c3)ccc2n1	-0.0306

SMILES	log2 luciferase activity ratio
NC(=O)/C(=C\c1ccncc1)c1cccc2ccccc12	-0.0804
Cc1ccc(C2(C)CC/C(=N/N=C3/CCC(C)(c4ccc(C)c(C)c4)c4cc(C)c(C)cc43)c3cc(C)c(C)cc32)cc1C (centres undefined)	0.135
Cn1cnc([N+](=O)[O-])c1Sc1nc(N)nc2c1ncn2C1CC(O)C(CO)O1 (centres undefined)	-0.645 (active)
CN(C)CCCn1c2c3ccccc3ccc2c2oc(=O)c3ccccc3c21	-0.461
NCC(=O)C(O)C(O)C(O)CO (centres undefined)	0.229
NC(CC(=O)O)(Cc1ccccc1)C(=O)O (centres undefined)	-0.129
NCCSc1nc(-c2ccccc2)c(-c2ccccc2)o1	-0.0133
COC(=O)[C@]1(C)CCC[C@]2(C)C3=CC(=O)[C@@]4(C(C)C)O[C@H]4[C@]3(O)CC[C@@H]12	-0.359
O=C1c2cccc([N+](=O)[O-])c2C(=O)N1c1ncn[nH]1	-0.0931
N=C(N)SCCN1CCCCC1	0.0135
Oc1c(C(O)(c2ccccc2)c2ccc3ccccc3c2O)ccc2ccccc12	0.313
CC(C)Cn1cnc2c(SCc3ccc(Cl)cc3Cl)nc(N)nc21	0.484
O=C1OC(c2ccc(O)c(-c3ccccc3)c2)(c2ccc(O)c(-c3ccccc3)c2)c2c(Cl)c(Cl)c(Cl)c(Cl)c21	-0.153
CSc1nc(C)cc(Nc2ccc(O)c(CN3CCOCC3)c2)n1	0.0575
CC1(C)C(CC(=O)O)CCCC1CC(=O)O (centres undefined)	-0.193
Cc1c2cccc(Sc3ccccc3)c2c2c3c(cccc13)[S+](c1ccccc1)C2 (centres undefined)	0.38
Oc1ccc(-c2nc(-c3cccnc3)c(-c3ccc(F)cc3)[nH]2)cc1	-0.338
CC(C)(N=NC(C)(C)C1=NCCN1)C1=NCCN1	-0.215
O=C1C(Cl)=C(Sc2nnc3c4ccccc4c4ccccc4c3n2)C(=O)c2ccccc21	0.552
O=C(O)/C(=C/c1ccccc1)c1ccccc1	-0.172
CC[C@@H]1CN(C)[C@H]2Cc3c([nH]c4ccccc34)C(=O)C[C@H]1C2C(=O)OC (some centres undefined)	-0.243
CC[C@]12CCCN3CCc4c(n(c5ccccc45)C(=O)C1)[C@@H]32	-0.317
